Compounds without any hit were thinned out: in the full panel of roughly 79,000, 15% have a hit. Activity calls are given as the source filed them. Cut-off read from the data, not from the text of the source: active = growth inhibition above about 70%; inactive = the rest.
Key:
[1] = NCI Yeast Anticancer Drug Screen. Data for the wt1 strain (AID 149);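 note: 0% = growth of vehicle-treated wt1 cultures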; conditions: S. cerevisiae wt1 strain (SPY 50644) growth inhibition, active compounds read high
How it was run: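 The wt1 strain was treated with compounds, and growth was compared with vehicle-treated cultures to give inhibition.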

[2] = NCI Yeast Anticancer Drug Screen. Data for the rad50EPP+ strain (AID 151);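 note: 0% = growth of vehicle-treated control cultures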; conditions: S. cerevisiae rad50 mutant strain, active compounds read high
How it was run: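 Yeast strain carrying rad50 alteration (rad50EPP+) exposed to compounds; growth inhibition measured relative to vehicle-treated controls.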

[3] = NCI Yeast Anticancer Drug Screen. Data for the mgt1 strain (AID 153); conditions: S. cerevisiae mgt1 mutant growth inhibition, active compounds read high
How it was run: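 Yeast mgt1 strain (DNA repair/cell-cycle alteration panel) exposed to compounds; growth inhibition measured relative to vehicle-treated controls.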

[4] = NCI Yeast Anticancer Drug Screen. Data for the rad50 strain (AID 155);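 note: 0% = growth of vehicle-only cultures of the same strain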; conditions: S. cerevisiae rad50 strain growth inhibition, active compounds read high
How it was run: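 Cells are treated with compound, grown, and their growth is then scored against vehicle-only cultures of the same repair-deficient yeast strain.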

[5] = NCI Yeast Anticancer Drug Screen. Data for the mec2-1 strain (AID 157); conditions: S. cerevisiae mec2-1 strain, active compounds read high
How it was run: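 mec2-1 yeast strain, carrying an alteration in DNA damage repair or cell cycle control, was exposed to compounds; growth inhibition was measured relative to vehicle-treated controls.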

[6] = NCI Yeast Anticancer Drug Screen. Data for the rad14 strain (AID 159);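 note: 0% = growth of vehicle-treated control cultures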; conditions: S. cerevisiae rad14 strain growth inhibition, active compounds read high
How it was run: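 Readout: yeast growth inhibition, referenced to vehicle-only cultures. Strain bears a defined alteration in DNA damage repair.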

[7] = NCI Yeast Anticancer Drug Screen. Data for the sgs1 mgt1 strain (AID 161);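 note: 0% = growth of cultures given vehicle only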; conditions: S. cerevisiae sgs1 mgt1 strain, active compounds read high
How it was run: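 This yeast growth screen uses a strain with defined DNA-repair lesions; compound-treated growth is compared with vehicle-treated growth.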

[8] = NCI Yeast Anticancer Drug Screen. Data for the CLN2oe strain (AID 163);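 note: 0% = growth of vehicle-only control cultures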; conditions: S. cerevisiae CLN2oe strain, active compounds read high
How it was run: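 Yeast cells carrying a defined cell-cycle control alteration were exposed to test compounds. Growth inhibition was scored against vehicle-treated control cultures.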

[9] = NCI Yeast Anticancer Drug Screen. Data for the cln2 rad14 strain (AID 165);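 note: 0% = growth equal to vehicle treated cultures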; conditions: S. cerevisiae cln2 rad14 strain, active compounds read high
How it was run: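 Yeast carrying cln2 and rad14 alterations (cell cycle control and DNA damage repair) were exposed to compounds. Growth inhibition was measured against vehicle-treated controls.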

[10] = NCI Yeast Anticancer Drug Screen. Data for the bub3 strain (AID 167); conditions: S. cerevisiae bub3 mutant strain, active compounds read high
How it was run: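 Part of a panel of yeast mutants defective in DNA damage repair or cell cycle regulation. Each strain is grown with compound, and inhibition is calculated relative to solvent-treated cultures.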

[11] = NCI Yeast Anticancer Drug Screen. Data for the wt2 strain (AID 169);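 note: 0% = growth of vehicle-treated yeast cultures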; conditions: S. cerevisiae wt2 strain growth inhibition, active compounds read high
How it was run: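 Yeast cells were exposed to test compounds, and growth inhibition was measured relative to vehicle-treated controls.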

[12] = NCI Yeast Anticancer Drug Screen. Data for the sgs1 strain (AID 173);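 note: 0% = growth of vehicle-only control cultures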; conditions: S. cerevisiae sgs1 mutant, active compounds read high
How it was run: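 Yeast mutant strains carrying defined defects in DNA damage repair or cell cycle control were exposed to test compounds. Growth inhibition was scored against vehicle-treated controls.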

[13] = NCI Yeast Anticancer Drug Screen. Data for the mlh1 rad18 strain (AID 175); conditions: S. cerevisiae mlh1 rad18 strain growth inhibition, active compounds read high
How it was run: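 Growth inhibition of the yeast strain was measured after compound exposure and expressed relative to vehicle-treated controls. The strain carries defined defects in DNA damage repair.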

[14] = NCI Yeast Anticancer Drug Screen. Data for the mlh1 strain (AID 171);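 note: 0% = growth of vehicle-treated control cultures of the same strain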; conditions: S. cerevisiae mlh1 strain growth inhibition, active compounds read high
How it was run: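 Yeast carrying a defined genetic alteration in DNA damage repair or cell cycle control were exposed to test compounds. Growth inhibition was measured relative to vehicle-treated controls.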

[15] = NCI Yeast Anticancer Drug Screen. Data for the rad18 strain (AID 177); conditions: S. cerevisiae rad18 mutant growth inhibition, active compounds read high
How it was run: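 Yeast carrying a defined DNA damage repair alteration were exposed to compounds. Growth inhibition was expressed relative to vehicle-treated controls.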

[16] = at 5.0 µM (retest, dose inferred, filed as 0.5)
[17] = at 50.0 µM (retest, dose inferred, filed as 5.0)

Measured: growth inhibition

CC[N+]1(C)CCC(O)(/C=C/c2ccc(Cl)c(Cl)c2)C(C(=O)/C=C/c2ccc(Cl)c(Cl)c2)C1 (stereo not drawn)
inactive: [1]; at 1.2 µM -29% | [1]; at 3.7 µM 30% | [2]; at 1.2 µM 12% | [3]; at 1.2 µM 7% | [4]; at 1.2 µM 7% | [4]; at 3.7 µM 52% | [5]; at 1.2 µM 36% | [6]; at 1.2 µM 6% | [6]; at 3.7 µM 39% | [8]; at 1.2 µM -8% | [8]; at 3.7 µM 15% | [9]; [16] 46% | [10]; at 1.2 µM 0% | [10]; at 3.7 µM 20% | [11]; at 1.2 µM -4% | [11]; at 3.7 µM 29% | [12]; at 1.2 µM 15%
active: [1]; at 11.0 µM 99% | [1]; at 33.0 µM 99% | [1]; at 100.0 µM 98% | [2]; at 3.7 µM 85% | [2]; at 11.0 µM 99% | [2]; at 33.0 µM 99% | [2]; at 100.0 µM 99% | [3]; at 3.7 µM 72% | [3]; at 11.0 µM 99% | [3]; at 33.0 µM 99% | [3]; at 100.0 µM 99% | [4]; [16] 85% | [4]; at 11.0 µM 99% | [4]; at 33.0 µM 99% | [4]; [17] 98% | [4]; at 50.0 µM 99.5% | [4]; at 100.0 µM 98% | [5]; at 3.7 µM 88% | [5]; [16] 86% | [5]; at 11.0 µM 99% | [5]; at 33.0 µM 99% | [5]; [17] 99% | [5]; at 50.0 µM 99.3% | [5]; at 100.0 µM 99% | [6]; at 11.0 µM 99% | [6]; at 33.0 µM 99% | [6]; at 100.0 µM 99% | [7]; [16] 88% | [7]; [17] 98% | [7]; at 50.0 µM 99.5% | [8]; at 11.0 µM 99% | [8]; at 33.0 µM 98% | [8]; at 100.0 µM 99% | [9]; [17] 99% | [9]; at 50.0 µM 99% | [10]; [16] 90% | [10]; at 11.0 µM 98% | [10]; at 33.0 µM 99% | [10]; [17] 99% | [10]; at 50.0 µM 99.1% | [10]; at 100.0 µM 96% | [11]; at 11.0 µM 99% | [11]; at 33.0 µM 99% | [11]; at 100.0 µM 99% | [12]; at 3.7 µM 71% | [12]; at 11.0 µM 99% | [12]; at 33.0 µM 99% | [12]; at 100.0 µM 98% | [13]; [16] 82% | [13]; [17] 99% | [13]; at 50.0 µM 99.2%

O=c1[nH]c(=O)n(CCCO)cc1F
inactive: [1]; at 1.2 µM -32% | [1]; at 3.7 µM 0% | [1]; at 11.0 µM -9% | [1]; at 33.0 µM 4% | [1]; at 100.0 µM -4% | [2]; at 1.2 µM -14% | [2]; at 3.7 µM -7% | [2]; at 11.0 µM -9% | [2]; at 33.0 µM -10% | [2]; at 100.0 µM -2% | [3]; at 1.2 µM -13% | [3]; at 3.7 µM -31% | [3]; at 11.0 µM -24% | [3]; at 33.0 µM -33% | [3]; at 100.0 µM -18% | [4]; at 1.2 µM -21% | [4]; at 3.7 µM -11% | [4]; [16] 42% | [4]; at 11.0 µM -10% | [4]; at 33.0 µM -12% | [4]; [17] 44% | [4]; at 50.0 µM 34.4% | [4]; at 100.0 µM -13% | [5]; at 1.2 µM -36% | [5]; at 3.7 µM -27% | [5]; [16] 24% | [5]; at 11.0 µM -41% | [5]; at 33.0 µM -33% | [5]; [17] 20% | [5]; at 50.0 µM -38.6% | [5]; at 100.0 µM -23% | [6]; at 1.2 µM -29% | [6]; at 3.7 µM -19% | [6]; at 11.0 µM -20% | [6]; at 33.0 µM -26% | [6]; at 100.0 µM -30% | [7]; [16] 58% | [7]; at 50.0 µM -33.4% | [8]; at 1.2 µM 3% | [8]; at 3.7 µM 8% | [8]; at 11.0 µM 9% | [8]; at 33.0 µM 3% | [8]; at 100.0 µM 7% | [9]; [16] 13% | [9]; [17] 26% | [9]; at 50.0 µM -8.55% | [10]; at 1.2 µM -14% | [10]; at 3.7 µM -22% | [10]; [16] 20% | [10]; at 11.0 µM -22% | [10]; at 33.0 µM -37% | [10]; [17] 15% | [10]; at 50.0 µM -26.6% | [10]; at 100.0 µM -21% | [11]; at 1.2 µM 3% | [11]; at 3.7 µM -6% | [11]; at 11.0 µM -14% | [11]; at 33.0 µM -22% | [11]; at 100.0 µM -18% | [14]; at 1.2 µM -30% | [14]; at 3.7 µM -15% | [14]; at 11.0 µM -19% | [14]; at 33.0 µM -15% | [14]; at 100.0 µM -19% | [12]; at 1.2 µM -27% | [12]; at 3.7 µM -16% | [12]; at 11.0 µM -24% | [12]; at 33.0 µM -3% | [12]; at 100.0 µM -11% | [15]; at 1.2 µM -18% | [15]; at 3.7 µM -6% | [15]; at 11.0 µM -4% | [15]; at 33.0 µM 13% | [15]; at 100.0 µM 42%
active: [7]; [17] 76%

COc1ccc2cc(CN3CCC(C4CCN(Cc5ccc6cc(OC)ccc6c5)CC4)CC3)ccc2c1
active: [1]; at 100.0 µM 98% | [2]; at 100.0 µM 98% | [3]; at 100.0 µM 97% | [4]; at 50.0 µM 88.8% | [4]; at 100.0 µM 97% | [5]; at 50.0 µM 75.7%
inactive: [1]; at 1.2 µM -1% | [1]; at 3.7 µM -16% | [1]; at 11.0 µM 5% | [1]; at 33.0 µM 8% | [2]; at 1.2 µM -17% | [2]; at 3.7 µM -14% | [2]; at 11.0 µM -12% | [2]; at 33.0 µM -2% | [3]; at 1.2 µM -9% | [3]; at 3.7 µM -5% | [3]; at 11.0 µM 0% | [3]; at 33.0 µM 4% | [4]; at 1.2 µM -2% | [4]; at 3.7 µM 5% | [4]; [16] 1% | [4]; at 11.0 µM 9% | [4]; at 33.0 µM 26% | [4]; [17] 38% | [5]; at 1.2 µM -17% | [5]; at 3.7 µM -40% | [5]; [16] -2% | [5]; at 11.0 µM -40% | [5]; at 33.0 µM -31% | [5]; [17] 22%

Reference: PubChem BioAssay (NCI)
